Our source for the growth values is PubChem BioAssay (NCI).

Molecules are shown by their SMILES. This is part of a sample that, as a whole, favours compounds with a hit. Of some 83,000 tested, about 20% had one in any assay.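 The endpoint reported here, percent growth, reads 100 for growth as untreated, 0 for no net growth and -100 for all cells dead.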 Unmarked numbers belong to inactive results. The source made the active and inactive calls. Rule for the calls: active = growth percent below 10; inactive = the rest.

In one experiment the test system is HCT-116 colon. Description: NCI-60 one-dose screen, 48 h (100 = growth as untreated, 0 = no growth, -100 = all killed). The note with it: 10 µM unless noted.
Consider `Cc1cc(N2CCN(C)CC2)nc(N(CCNc2ccnc3cc(Cl)ccc23)Cc2ccco2)n1`, for which the growth was 17.1%.

With `COc1cc2c3c(c4c5ccccc5[nH]c4c2c(OC)c1OC)C(=O)N(O)C3=O`, the growth was 16.8%. With `COc1ccc(C2NC(=O)Nc3ccccc32)c(OC)c1` (configuration not stated), the growth is 104%. Turning to `C/C(=N\Nc1cc(C)c2cc(C)ccc2n1)c1ccccn1`, the growth is -72.6% (active). Same read-out and setting: the same measure for `CC(C)=CCC[C@](C)(O)[C@H]1CC[C@]2(C)[C@@H]1CC[C@@H]1[C@@]3(C)C/C(=C/c4ccc(Br)cc4)C(=O)C(C)(C)[C@@H]3CC[C@]12C`: 66.5%; for `CCOC(=O)N1CCN(CCCCOc2ccc(C(C)(C)CC)cc2)CC1`: 70.8%; for `COC(=O)CCCCCn1c2ccccc2c2c3c(c4c5ccccc5[nH]c4c21)C(=O)N(O)C3=O`: 28.4%. Still for that read-out and setting: as for `Fc1ccc(Nc2nnc(-c3ccc(Cl)cc3)o2)cc1`, the figure is 85.1%; as for `C/C(=N\Nc1ccc2ccccc2n1)c1ccccn1`, -12% (active). As to `C=C1C(=O)O[C@H]2[C@H]1CC/C(Cn1cc(-c3ccc(F)cc3)nn1)=C\CC[C@@]1(C)O[C@@H]21`, the growth is -86% (active).

For `CSc1ccc(N(C)c2nc(C)nc3c2CCC3)cc1`, the growth is 0.112% (active). The same measure, in the same setting: the same measure for `Cc1ccc(-c2nc([P+](c3ccccc3)(c3ccccc3)c3ccccc3)c(N3CCOCC3)o2)cc1`: 1.88% (active); for `Fc1ccc2c(c1)c(-c1nc(-c3c[nH]c4ncccc34)cs1)cn2CCCN1CCCCC1`: 45.3%. Still for that read-out and setting: the same measure for `CCCC1CCCCN1C(=O)OCC(C)C` (configuration not stated): 103%; for `Cc1ccc(-c2nc3ccc(Cl)cc3c(=O)n2N2C(=O)CSC2c2ccccc2Cl)cc1` (configuration not stated): 53.1%. Still for that read-out and setting: as for `Nc1ccc(Br)cn1`, the figure is 96.4%; as for `COc1ccc(-c2nc(SCC(=O)Nc3ccc(C(C)=O)cc3)[nH]c(=O)c2C#N)cc1`, 76.3%. As for `Nc1ccc(Cl)cn1`, the growth was 95.4%. On the same count and under the same terms, the same measure for `CCN1CCN(c2nc(C)cc(N(CCCNc3ccnc4cc(Cl)ccc34)Cc3ccco3)n2)CC1`: 42.5%. With `CCc1ccccc1NC(=O)c1sc2nc3c(cc2c1N)CCCC3`, the growth is 18.7%.

With `N#CCCCCCn1c2ccccc2c2c3c(c4c5ccccc5n(CCCCCC#N)c4c21)C(=O)N(O)C3=O`, the growth was 71.3%.

As for `CCC(=O)c1c(C)[nH]c(C)c1C`, the growth was 47.2%. On the same count and under the same terms, the same measure for `O=C1NC(=Nc2ccc(S(=O)(=O)Nc3nccs3)cc2)S/C1=C\c1coc2ccccc2c1=O`: 104%. For `O=C(NC(Cc1cn(Cc2ccccc2)cn1)C(=O)O)OCC1c2ccccc2-c2ccccc21` (configuration not stated), the growth is 90.8%. Same read-out and setting: as for `Cn1cc(-c2csc(-c3c[nH]c4ccc(F)cc34)n2)c2cccnc21`, the figure is 23.1%; as for `O=C1C(=O)N(CCCCn2cc(-c3ccccc3)nn2)c2ccccc21`, 101%; as for `CCCCC(=O)OC1CCCCC1C` (configuration not stated), 81%. In the case of `Cc1ccc(N(CC(=O)Nc2ccc(S(=O)(=O)NC3CCN(C)CC3)cc2)S(=O)(=O)c2ccc(Cl)cc2)cc1`, the growth was 47.6%. The same measure, in the same setting: the same measure for `COc1ccc2c(c1)C(Br)=C(CCO)C2c1ccccc1` (configuration not stated): 57.3%. Still for that read-out and setting: the same measure for `C#Cc1cc2c(N)c(C(=O)c3cc(OC)c(OC)c(OC)c3)[nH]c2cc1OC`: 29.9%; for `COc1cnc2c(c1)C(=O)c1c-2n(CCCNC2=NCCS2)c(=O)c2cc([N+](=O)[O-])ccc12`: -66.4% (active). Same read-out and setting: the same measure for `CN1CCN(CC#CCn2c3c(c4ccccc42)C[C@]2(C)[C@H]4CC[C@@H]5[C@H]6[C@H]7OC(=O)[C@@]6(CCC7(C)C)CC[C@@]5(C)[C@]4(C)CC[C@H]2C3(C)C)CC1`: 35.1%; for `Cc1nc([P+](c2ccccc2)(c2ccccc2)c2ccccc2)c(Sc2sc(-c3ccccc3)nc2[P+](c2ccccc2)(c2ccccc2)c2ccccc2)o1`: 3.77% (active). On to `CN(CSc1ccc(Cl)cc1)c1ccc(CSc2ccc(Cl)cc2)cc1`, for which the growth was 58.1%. On the same count and under the same terms, the same measure for `O=S(=O)(NCCNc1cc(-c2cn(-c3ccccc3)nc2-c2cccc(O)c2)ccn1)c1ccc(F)cc1`: 23.9%; for `O=C1CNCCN1`: 101%; for `COc1ccc(O)c(-c2cc(-c3ccc(Cl)cc3)c(C#N)c(=O)[nH]2)c1`: 73.4%. On the same count and under the same terms, the same measure for `CCN(CC)c1ccc(/C=C/c2cc(C)c3ccccc3n2)cc1`: 22.8%.

A further experiment relates to HCC-2998 colon. The description is as above. The note with it: 10 µM unless noted.
Regarding `Cc1cc(N2CCN(C)CC2)nc(N(CCNc2ccnc3cc(Cl)ccc23)Cc2ccco2)n1`, the growth was 92.7%.

Consider `COc1cc2c3c(c4c5ccccc5[nH]c4c2c(OC)c1OC)C(=O)N(O)C3=O`, for which the growth was 55.3%. On the same count and under the same terms, the same measure for `COc1ccc(C2NC(=O)Nc3ccccc32)c(OC)c1` (configuration not stated): 92.7%. Same read-out and setting: as for `C/C(=N\Nc1cc(C)c2cc(C)ccc2n1)c1ccccn1`, the figure is -25.9% (active); as for `CC(C)=CCC[C@](C)(O)[C@H]1CC[C@]2(C)[C@@H]1CC[C@@H]1[C@@]3(C)C/C(=C/c4ccc(Br)cc4)C(=O)C(C)(C)[C@@H]3CC[C@]12C`, 92%; as for `CCOC(=O)N1CCN(CCCCOc2ccc(C(C)(C)CC)cc2)CC1`, 107%. As for `Fc1ccc(Nc2nnc(-c3ccc(Cl)cc3)o2)cc1`, the growth is 98.9%.

For the compound `C/C(=N\Nc1ccc2ccccc2n1)c1ccccn1`, the growth is 18.1%. On the same count and under the same terms, the same measure for `C=C1C(=O)O[C@H]2[C@H]1CC/C(Cn1cc(-c3ccc(F)cc3)nn1)=C\CC[C@@]1(C)O[C@@H]21`: -11.6% (active).

Regarding `CSc1ccc(N(C)c2nc(C)nc3c2CCC3)cc1`, the growth is 8.45% (active). On the same count and under the same terms, as for `Cc1ccc(-c2nc([P+](c3ccccc3)(c3ccccc3)c3ccccc3)c(N3CCOCC3)o2)cc1`, the figure is 14.1%; as for `Fc1ccc2c(c1)c(-c1nc(-c3c[nH]c4ncccc34)cs1)cn2CCCN1CCCCC1`, 98.8%; as for `CCCC1CCCCN1C(=O)OCC(C)C` (configuration not stated), 125%. Still for that read-out and setting: as for `Cc1ccc(-c2nc3ccc(Cl)cc3c(=O)n2N2C(=O)CSC2c2ccccc2Cl)cc1` (configuration not stated), the figure is 93.4%; as for `Nc1ccc(Br)cn1`, 98.1%. `COc1ccc(-c2nc(SCC(=O)Nc3ccc(C(C)=O)cc3)[nH]c(=O)c2C#N)cc1`: the growth is 105%. As to `Nc1ccc(Cl)cn1`, the growth is 113%. On the same count and under the same terms, the same measure for `CCN1CCN(c2nc(C)cc(N(CCCNc3ccnc4cc(Cl)ccc34)Cc3ccco3)n2)CC1`: 88%; for `N#CCCCCCn1c2ccccc2c2c3c(c4c5ccccc5n(CCCCCC#N)c4c21)C(=O)N(O)C3=O`: 80.8%; for `CCC(=O)c1c(C)[nH]c(C)c1C`: 114%.

In the case of `O=C1NC(=Nc2ccc(S(=O)(=O)Nc3nccs3)cc2)S/C1=C\c1coc2ccccc2c1=O`, the growth is 99.1%. The same measure, in the same setting: as for `O=C(NC(Cc1cn(Cc2ccccc2)cn1)C(=O)O)OCC1c2ccccc2-c2ccccc21` (configuration not stated), the figure is 113%. Same read-out and setting: the same measure for `Cn1cc(-c2csc(-c3c[nH]c4ccc(F)cc34)n2)c2cccnc21`: 71.7%. Regarding `O=C1C(=O)N(CCCCn2cc(-c3ccccc3)nn2)c2ccccc21`, the growth was 117%. Regarding `CCCCC(=O)OC1CCCCC1C` (configuration not stated), the growth was 111%. Same read-out and setting: as for `COc1ccc2c(c1)C(Br)=C(CCO)C2c1ccccc1` (configuration not stated), the figure is 49.3%; as for `C#Cc1cc2c(N)c(C(=O)c3cc(OC)c(OC)c(OC)c3)[nH]c2cc1OC`, 64.3%. On the same count and under the same terms, as for `CN1CCN(CC#CCn2c3c(c4ccccc42)C[C@]2(C)[C@H]4CC[C@@H]5[C@H]6[C@H]7OC(=O)[C@@]6(CCC7(C)C)CC[C@@]5(C)[C@]4(C)CC[C@H]2C3(C)C)CC1`, the figure is 106%; as for `Cc1nc([P+](c2ccccc2)(c2ccccc2)c2ccccc2)c(Sc2sc(-c3ccccc3)nc2[P+](c2ccccc2)(c2ccccc2)c2ccccc2)o1`, 15.2%; as for `CN(CSc1ccc(Cl)cc1)c1ccc(CSc2ccc(Cl)cc2)cc1`, 85.3%.

Regarding `O=S(=O)(NCCNc1cc(-c2cn(-c3ccccc3)nc2-c2cccc(O)c2)ccn1)c1ccc(F)cc1`, the growth is -34.9% (active). On the same count and under the same terms, as for `O=C1CNCCN1`, the figure is 111%; as for `COc1ccc(O)c(-c2cc(-c3ccc(Cl)cc3)c(C#N)c(=O)[nH]2)c1`, 70.6%; as for `CCN(CC)c1ccc(/C=C/c2cc(C)c3ccccc3n2)cc1`, 62.4%.
